These results are taken from PubChem BioAssay (NCATS).

Records with an inconclusive call do not appear. Entries that show only a call come without a potency. Activity calls are given as the source filed them. The call rests on the fitted dose curve; in most records, active means well fitted inhibition curve with a large enough effect; inconclusive means small, poorly fitted or top-dose-only effect; inactive means flat fitted curve, though single readings scatter.
Potency means the concentration at half of the fitted maximal effect.

The assay has as its system astro (control astrocytes). Description: Drug repurposing screens with cells derived from glioblastoma tumor samples (AID 1345199). Further: nearly all actives have a fitted effect of over 40% in size. To be noted: viability, ATP luminescence, 48 h; series mostly up to 45.9 µM. As to the method:
CD133+ cells were isolated from GBM patient biopsies and cultured as neurospheres. Neurospheres from four patients were used to screen the NCATS pharmaceutical collection (NPC) library of approved drugs and bioactive compounds. […] The neurospheres were incubated with drugs for 48 hours in 1536-well format, then assayed with an ATP content cell viability assay. […] These hits were cherry picked to confirm activity in the four original GBM lines screened plus three other slower growing GMB lines (unable to yield enough cells for a full primary screen). Variable activities of the confirmed primary hits in the different GBM patient lines were observed. The patient line 206 responded to the greatest number of compounds and line 923 responded to the least amount of active compounds.
Regarding `CCCCCCCCCCCCCCCC(=O)OC[C@@H](NC(=O)C(Cl)Cl)[C@H](O)c1ccc([N+](=O)[O-])cc1`, the Potency entry is “inactive”.
Regarding `Nc1ccn(C[C@@H](CO)OCP(=O)(O)O)c(=O)n1`, the Potency result is “inactive”.
Consider `O=C(O)C(=O)Nc1cccc(C2=NN=N[N]2)c1`, for which the Potency result was “inactive”.
For `Nc1ccn(C2CO[C@H](CO)O2)c(=O)n1` (some centres undefined), the Potency entry is “inactive”.
Consider `CC1(C)[C@H](O[C@H]2O[C@H](C(=O)O)[C@@H](O)[C@H](O)[C@H]2O[C@@H]2O[C@H](C(=O)O)[C@@H](O)[C@H](O)[C@H]2O)CC[C@@]2(C)[C@H]1CC[C@]1(C)[C@H]2C(=O)C=C2[C@H]3C[C@@](C)(C(=O)O)CC[C@]3(C)CC[C@]21C`, for which the Potency result was “inactive”.
The result for `Cc1onc(-c2ccccc2)c1C(=O)N[C@@H]1C(=O)N2[C@@H](C(=O)O)C(C)(C)S[C@@H]12` reads “inactive”; that for `Cc1ccccc1C(=O)Nc1ccc(C(=O)N2CCCC(O)c3cc(Cl)ccc32)c(C)c1` (centres undefined), “inactive”.
For the molecule `COC1=C(OC)C(=O)C(CC=C(C)CCC=C(C)CCC=C(C)CCC=C(C)CCC=C(C)CCC=C(C)CCC=C(C)CCC=C(C)CCC=C(C)CCC=C(C)C)=C(C)C1=O`, the Potency result was “inactive”.
The value for `C#CCC(Cc1cnc2nc(N)nc(N)c2n1)c1ccc(C(=O)N[C@@H](CCC(=O)O)C(=O)O)cc1` (some centres undefined) was “inactive”; that for `CCCCCCCN(CC)CCCC(O)c1ccc(NS(C)(=O)=O)cc1` (centres undefined) was “inactive”; that for `O=C1c2c(O)cccc2[C@@H]([C@@H]2O[C@H](CO)[C@@H](O)[C@H](O)[C@H]2O)c2cc(CO)cc(O)c21` was “inactive”.
As for `N[C@H]1CN(c2c(F)cc3c(=O)c(C(=O)O)cn(C4C[C@@H]4F)c3c2Cl)CC12CC2` (some centres undefined), the Potency result is “inactive”.
As for `C[C@H]1C[C@H]2[C@@H]3CCC4=CC(=O)C=C[C@]4(C)[C@@H]3C(=O)C[C@]2(C)[C@@]1(O)C(=O)CO`, the Potency result was “inactive”.
In the case of `CC(C)N1[N]C(=C2C=c3cc(O)ccc3=N2)c2c(N)ncnc21`, the Potency was 3.55 µM (active).
